# How the values were obtained:
# Assay in all cases: HT-SELEX; 20 mM HEPES pH 7, 140 mM KCl, 5 mM NaCl, 1 mM K2HPO4, 2 mM MgSO4, 100 uM EGTA, ZnSO4, 0.1% Tween20; room temperature, 1 h; high values mean tight binding
# Conditions in all cases: protein: ivt; tags: eGFP (N-terminal); dsDNA, one strand shown
# ZNF721 full-length = ZNF721 full-length (Homo sapiens, UniProt Q8TF20-2 1-923)
# Method in brief: (§1)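 The binding signal is a relative k-mer count in selected reads, and higher values mean tighter binding. To obtain these reads, bead-bound tagged transcription factor (full-length or DNA-binding-domain fragment, produced in HEK293 lysate or cell-free extract) was mixed with a randomized 40-base DNA library for 1 h at room temperature in low-stringency HEPES/KCl buffer with Tween20. Bound DNA was recovered by washing and heat elution, PCR-amplified through successive cycles and sequenced on Illumina (~3 million 60 bp reads per sample).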
# ZNF721 DBD1 = ZNF721 DBD1 (Homo sapiens, UniProt Q8TF20-2 29-461)
# Method in brief: as §1
# ZNF721 DBD2 = ZNF721 DBD2 (Homo sapiens, UniProt Q8TF20-2 395-923)
# Method in brief: as §1
# Chain of ZNF721 full-length (Q8TF20 other isoform, or with tags, fused parts or gaps): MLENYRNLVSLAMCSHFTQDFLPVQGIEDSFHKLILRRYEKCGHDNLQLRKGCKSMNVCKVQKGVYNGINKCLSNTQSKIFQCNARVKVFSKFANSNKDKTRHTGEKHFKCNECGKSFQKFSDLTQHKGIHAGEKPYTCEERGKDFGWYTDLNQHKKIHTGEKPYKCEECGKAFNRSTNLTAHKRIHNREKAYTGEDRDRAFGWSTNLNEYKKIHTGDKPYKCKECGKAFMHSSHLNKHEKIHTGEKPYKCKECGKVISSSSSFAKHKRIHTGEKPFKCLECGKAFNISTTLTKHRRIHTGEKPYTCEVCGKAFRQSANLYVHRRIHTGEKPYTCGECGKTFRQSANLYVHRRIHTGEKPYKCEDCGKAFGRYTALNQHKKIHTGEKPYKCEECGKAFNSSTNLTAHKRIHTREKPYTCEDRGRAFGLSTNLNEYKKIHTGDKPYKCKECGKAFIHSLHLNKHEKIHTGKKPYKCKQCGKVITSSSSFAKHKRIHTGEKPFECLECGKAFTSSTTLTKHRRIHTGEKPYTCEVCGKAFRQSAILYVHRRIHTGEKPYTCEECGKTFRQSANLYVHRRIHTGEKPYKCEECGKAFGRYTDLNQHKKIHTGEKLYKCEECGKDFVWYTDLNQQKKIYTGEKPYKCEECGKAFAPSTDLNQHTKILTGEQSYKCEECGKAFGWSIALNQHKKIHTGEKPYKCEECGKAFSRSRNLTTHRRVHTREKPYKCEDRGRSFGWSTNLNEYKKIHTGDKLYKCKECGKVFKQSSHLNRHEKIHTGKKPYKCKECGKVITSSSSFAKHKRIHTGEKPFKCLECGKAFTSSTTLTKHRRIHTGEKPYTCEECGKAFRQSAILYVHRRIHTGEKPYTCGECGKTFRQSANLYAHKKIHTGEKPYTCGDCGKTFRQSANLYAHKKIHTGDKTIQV
# Chain of ZNF721 DBD2 (Q8TF20 383-911): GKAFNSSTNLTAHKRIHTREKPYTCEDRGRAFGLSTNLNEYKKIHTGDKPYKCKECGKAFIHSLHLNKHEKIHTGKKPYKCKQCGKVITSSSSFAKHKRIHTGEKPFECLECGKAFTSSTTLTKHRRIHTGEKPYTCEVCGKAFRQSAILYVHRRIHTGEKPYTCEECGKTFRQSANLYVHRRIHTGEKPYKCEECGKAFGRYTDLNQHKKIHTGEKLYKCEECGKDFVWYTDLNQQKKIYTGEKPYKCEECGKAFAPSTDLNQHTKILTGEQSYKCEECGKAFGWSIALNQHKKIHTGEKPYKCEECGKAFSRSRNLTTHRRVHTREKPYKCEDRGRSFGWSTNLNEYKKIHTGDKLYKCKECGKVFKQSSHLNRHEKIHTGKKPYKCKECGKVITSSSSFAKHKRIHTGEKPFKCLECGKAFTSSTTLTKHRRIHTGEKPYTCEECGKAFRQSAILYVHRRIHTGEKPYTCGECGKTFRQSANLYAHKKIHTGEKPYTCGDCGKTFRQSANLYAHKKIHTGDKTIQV
# Chain of ZNF721 DBD1 (Q8TF20 17-449): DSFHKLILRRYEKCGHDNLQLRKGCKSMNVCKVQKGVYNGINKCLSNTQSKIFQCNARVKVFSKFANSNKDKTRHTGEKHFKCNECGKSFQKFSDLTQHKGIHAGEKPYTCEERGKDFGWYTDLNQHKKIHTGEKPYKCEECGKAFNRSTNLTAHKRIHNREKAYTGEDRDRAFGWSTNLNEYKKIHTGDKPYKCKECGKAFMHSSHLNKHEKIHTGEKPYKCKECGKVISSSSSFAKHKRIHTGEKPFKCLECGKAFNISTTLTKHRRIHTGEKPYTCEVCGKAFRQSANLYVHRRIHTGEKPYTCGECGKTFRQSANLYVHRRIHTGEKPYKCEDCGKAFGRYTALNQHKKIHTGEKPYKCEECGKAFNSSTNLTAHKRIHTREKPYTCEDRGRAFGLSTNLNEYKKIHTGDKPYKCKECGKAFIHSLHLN
Sequence,binding signal (ZNF721 full-length) [relative 10-mer count],binding signal (ZNF721 DBD1) [relative 10-mer count],binding signal (ZNF721 DBD2) [relative 10-mer count]
ACTTCATACC,0.377,0.502,–
AAGCTATACC,0.227,0.155,–
CTTCATACCA,0.116,0.165,–
CGCCCCCCCC,0.171,0.00527,–
AGCTTCATAC,0.196,0.296,–
AGCTTCTTTC,0.151,0.125,–
AGTATGAAGC,0.167,0.232,–
AAAAGCTATA,0.177,0.0882,–
AAAAAAAAAA,0.186,0.0189,0.0538
CCACACCCAC,0.128,0.00605,0.00515
ACCGAAAAAA,0.104,0.00949,0.0485
ATGTATGAAG,0.263,0.279,–
CCCGCTCCCC,0.13,0.00527,–
AAAGCTATAC,0.183,0.0924,–
AACCCACCCC,0.143,0.00596,–
AAGAAGCTAT,0.144,0.16,–
AACCCCCACC,0.108,0.00495,–
CCCAGCCCCC,0.163,0.00518,–
CCCGCACCCC,0.193,0.00784,–
CCAGCCCCCC,0.131,0.00316,–
ACTTCATACT,0.154,0.27,–
ATACACTTCA,0.245,0.223,–

Sequence,binding signal (ZNF721 full-length) [relative 10-mer count],binding signal (ZNF721 DBD1) [relative 10-mer count],binding signal (ZNF721 DBD2) [relative 10-mer count]
AGGTATGAAG,0.192,0.217,–
CTTCATACCC,0.221,0.363,–
CTCCGCCCCC,0.11,0.00537,–
CCCCTGCCCC,0.217,0.00734,–
GAAGCTATAC,0.107,0.143,–
CCCCCGGCCC,0.102,0.00394,–
CGGTATGAAG,0.108,0.15,–
CGCCGCCCCC,0.138,0.00518,–
CCCCGGCCCC,0.12,0.00358,–
GCTTCATACC,0.229,0.354,–
CCCGCCCGCC,0.128,0.0044,–
CCCCGACCCC,0.24,0.00789,–
AGGGTATCCA,0.133,0.00858,0.224
ACCCGCCCCC,0.153,0.005,–
GAAGTGTATC,0.279,0.247,–
ATGAAGTGTA,0.376,0.432,–
CCCCCCCCCC,0.116,0.00358,–
ACTTCATACA,0.358,0.393,–
ACAGCGTTAC,0.102,0.00105,0.207
CACCAACCCC,0.123,0.00404,0.00407
CCACCCGCCC,0.235,0.00922,0.00443
CCCACCGCCC,0.319,0.0135,0.00551

Sequence,binding signal (ZNF721 full-length) [relative 10-mer count],binding signal (ZNF721 DBD1) [relative 10-mer count],binding signal (ZNF721 DBD2) [relative 10-mer count]
AGGATACCCT,0.106,0.00527,0.171
CCACCCCACA,0.163,0.00564,0.00791
CCCGCCCCCA,0.153,0.00706,0.00132
ACCGCCCACC,0.152,0.005,0.00204
CTCCCCTCCC,0.135,0.00693,0.00455
CCACCGCCCC,0.256,0.0117,0.00455
AAGCAGCATA,0.179,0.00216,0.199
CACCACCGCC,0.103,0.00454,0.00324
AGCGTCTCCT,0.109,0.0353,0.194
CCTCCCCACC,0.255,0.0111,0.00791
CCACCCCGCC,0.263,0.00894,0.00503
CGCCCCACCA,0.117,0.00362,0.00312
AGCATACCCT,0.346,0.0443,0.416
CACGCCCACC,0.123,0.00518,0.00947
CCCCCACCTC,0.198,0.00945,0.00551
CCAAAAAAAA,0.211,0.0171,0.0966
CCGTCCCACC,0.123,0.00546,0.00312
AACCCCACCC,0.141,0.00294,0.00156
AAAAAGCTGC,0.229,0.0954,0.00372
CTCCCCACCC,0.198,0.00936,0.00395
CTCCCCCCCC,0.158,0.00761,0.003
GCTTCATACA,0.231,0.318,0.0018
